Bioassay records as filed in PubChem BioAssay.
HepG2 viability – HepG2 cytotoxicity, counter-screen for TGF-b inhibitors; HepG2 CAGA-GFP viability, ATP luminescence, 18 h; Potency, µM (doses to about 46.1 µM), inactives show at the top dose activity change, negative = cytotoxicity, actives largely listed as cytotoxic; 410,000 tested, 0.76% active
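CellTiter-Glo luminescence gave cytotoxicity after 18 hours at 37 degrees C. The cells were HepG2 CAGA-GFP in 1% FBS DMEM, stimulated with 500 pg/mL TGF-beta after compound addition. %Activity was normalised to no-cell wells (complete cell-killing) and DMSO (no toxicity), and curves were fitted and classified.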
TDP1 cell noCPT – qHTS for Inhibitors of human tyrosyl-DNA phosphodiesterase 1 (TDP1): qHTS in cells in absence of CPT. 420,000 tested, 15% active. Potency, µM (top dose mostly 46.2 µM), without a hit: at the top dose activity change, negative = growth inhibition, actives largely listed as inhibitors. DT40 Tdp1-/- hTDP1 cells, no CPT, ATP luminescence, 48 h; further: on the % scale 0 is the no-effect control and ±100 the full control effect; nearly all actives have a fitted effect of over 55% in size
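Stably hTDP1-transfected Tdp1-null chicken DT40 cells were treated with library compounds minus camptothecin and grown for at least 48 hr at 37 °C, after which cellular ATP was quantified by luminescence.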
HT1080 IDH1KD tx – kills HT-1080 cells with IDH1 knockdown. Potency, µM (top dose mostly 46.1 µM), inactives show at the highest dose activity, negative = toxicity, usual class: cytotoxic. AID 686971. 360,000 tested, 2% active. HT-1080 IDH1 knockdown viability, ATP luminescence, 48 h;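 further: 0% = DMSO wells and -100% = cell-free medium wells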
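Using the IDH1-knockdown HT-1080 line run in the same batch and compound series as the NT line, viability after 48 h at 37 °C was determined by CellTiter-Glo luminescence and expressed as % activity.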
TGFb SMAD3 inh – inhibitors of TGF-b signaling | HepG2 CAGA-GFP TGF-b/SMAD3 reporter, GFP fluorescence, 18 h; TGF-beta stimulated, 500 pg/mL final | Potency, µM (top dose mostly 46.1 µM), inactives show at the top dose activity, negative = inhibition, most hits filed as inhibitors | 410,000 tested, 1.2% active; further: on the % scale 0 is the no-effect control and ±100 the full control effect; nearly all actives have a fitted effect of over 65% in size
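Inhibition was scored as loss of TGF-beta-induced (500 pg/mL final, 18 hours, 37 degrees C) GFP in HEPG2 cells carrying a CAGA-GFP reporter, in DMEM with 1% FBS. Well GFP was summed per cell; Activity was normalised to unstimulated and stimulated DMSO wells, then concentration-response fitting.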
DT40 TDP1 CPT – DT40-hTDP1 cell growth loss with CPT; 420,000 tested, 12% active; chicken DT40 Tdp1-/-;hTDP1 cells + 20 nM CPT, ATP luminescence, 48 h; Potency, µM (titrated, usually from 46.2 µM), for inactives: at the top dose activity change, negative = growth inhibition, usual class: inhibitors; further: on the % scale 0 is the no-effect control and ±100 the full control effect; nearly all actives have a fitted effect of over 55% in size
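Chicken DT40 Tdp1-/- cells complemented with human TDP1, 400 cells/well, exposed to compounds plus 20 nM camptothecin for at least 48 h at 37 C; viability read as ATP content by CellTiter-Glo luminescence.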
HT1080-NT tox – kills 2HG-producing HT-1080-NT fibrosarcoma cells; HT-1080-NT fibrosarcoma viability, CellTiter-Glo ATP luminescence, 48 h; AID 686970; Potency, µM (top dose mostly 46.1 µM), without a hit: at the highest dose activity, negative = less viability, hits mostly cytotoxic; 360,000 tested, 1.6% active;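 further: NT is the 2HG producing partner of a matched IDH1 knockdown line; 0% = DMSO-treated cells and -100% = media-only wells without cells; nearly all actives have a fitted effect of over 55% in size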
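A 48-hour cytotoxicity screen used HT-1080-NT cells plated 2 hours before compound delivery. ATP-based CellTiter-Glo luminescence measured viability, normalized to DMSO and no-cell controls.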
* hit, by the source's call. This is a sample that favours compounds with a hit; in the whole collection about 17% have one here. The call rests on the fitted dose curve; in most records, active means well fitted curve in the direction sought with a large enough effect; inconclusive means small, poorly fitted or top-dose-only effect, or another doubt; inactive means no such curve, though single readings can be large; an effect the other way counts as inactive or inconclusive. Potency means the concentration at half of the fitted maximal effect.

What do the screens show for `COc1ccc(CCNC(=O)c2cc3c(=O)n4ccccc4nc3n(CCN3CCOCC3)c2=N)cc1`?
HepG2 viability: -3%; TDP1 cell noCPT: 2.6µM*; HT1080 IDH1KD tx: -8%; TGFb SMAD3 inh: -6%; DT40 TDP1 CPT: 3.7µM*; HT1080-NT tox: -15%

Results for Cc1cccnc1Nc1nc(-c2ccccc2)cs1 ?
HepG2 viability: -57%; TDP1 cell noCPT: 0%; HT1080 IDH1KD tx: -11%; TGFb SMAD3 inh: inconclusive; DT40 TDP1 CPT: inconclusive; HT1080-NT tox: -21%

How did COc1ccc(Cl)cc1NC(=O)CN(C)C(=O)c1cn2ccccc2n1 do in these assays?
HepG2 viability: -16%; TDP1 cell noCPT: inconclusive; HT1080 IDH1KD tx: inconclusive; TGFb SMAD3 inh: -6%; DT40 TDP1 CPT: inconclusive; HT1080-NT tox: -30%

How did CCCCCCCCN1C(=O)[C@H](CC(=O)NCCC(C)C)C[C@@]2(C(=O)OC)CCCCC=C12 do in these assays?
TDP1 cell noCPT: 16µM*; HT1080 IDH1KD tx: -26%; DT40 TDP1 CPT: inconclusive; HT1080-NT tox: inconclusive

What do the screens show for `NC(=O)c1cccc(-c2ccnc3c2CC(C(=O)NCc2ccc(F)c(F)c2)O3)c1` (stereo not drawn)?
HepG2 viability: -22%; TDP1 cell noCPT: 8.2µM*; TGFb SMAD3 inh: 7%; DT40 TDP1 CPT: 4.6µM*

Results for CCOC(=O)N1CCN(C(=O)C[C@@H]2C[C@@]3(C(=O)OC)CC(C)(C)CC=C3N(Cc3ccccc3)C2=O)CC1 ?
TDP1 cell noCPT: inconclusive; HT1080 IDH1KD tx: -22%; DT40 TDP1 CPT: inconclusive; HT1080-NT tox: 7%

What do the screens show for `CN(C)CCN(C(=O)CCS(=O)(=O)c1ccccc1)c1nc2c(F)cccc2s1`?
HepG2 viability: -4%; TDP1 cell noCPT: 16%; HT1080 IDH1KD tx: -2%; TGFb SMAD3 inh: 9%; DT40 TDP1 CPT: -28%; HT1080-NT tox: -4%

How did Cc1ccc(-c2cc3c(N4CCN(c5cc(C)ccc5C)CC4)nccn3n2)cc1 do in these assays?
HepG2 viability: -2%; TDP1 cell noCPT: 21µM*; TGFb SMAD3 inh: 1%; DT40 TDP1 CPT: 23µM*

How did C=C[C@@H]1c2ccccc2N(S(=O)(=O)c2ccc(C)cc2)[C@H](c2ccccc2)C1(C#N)C#N do in these assays?
HepG2 viability: -4%; TDP1 cell noCPT: 21µM*; HT1080 IDH1KD tx: 4%; TGFb SMAD3 inh: inconclusive; DT40 TDP1 CPT: 7.9µM*; HT1080-NT tox: 8%

How did O=C(Nc1ccc(-c2cn3ccccc3n2)cc1)c1cccs1 do in these assays?
HepG2 viability: -157%; TDP1 cell noCPT: 15µM*; HT1080 IDH1KD tx: inconclusive; TGFb SMAD3 inh: inconclusive; DT40 TDP1 CPT: 18µM*; HT1080-NT tox: -29%

Results for Cc1ccc(CNC(=O)C2CC3Cn4c(nc5ccccc54)C3N2C)o1 (stereo not drawn) ?
HepG2 viability: 7%; TDP1 cell noCPT: -8%; HT1080 IDH1KD tx: 12%; TGFb SMAD3 inh: -24%; DT40 TDP1 CPT: -5%; HT1080-NT tox: 14%

Results for CC(C)C[C@H](NC(=O)c1[nH]cnc1C(=O)N[C@H](C)c1ccccc1)C(=O)OC(C)(C)C ?
HepG2 viability: 16µM*; TDP1 cell noCPT: 18µM*; HT1080 IDH1KD tx: inconclusive; TGFb SMAD3 inh: inconclusive; DT40 TDP1 CPT: inconclusive; HT1080-NT tox: inconclusive

What do the screens show for `CC(=O)c1ccc(NC(=O)NC2CC(=O)N(c3ccc4c(c3)OCCO4)C2)cc1` (stereo not drawn)?
HepG2 viability: 0%; TDP1 cell noCPT: -7%; HT1080 IDH1KD tx: -26%; TGFb SMAD3 inh: 1%; DT40 TDP1 CPT: 6%; HT1080-NT tox: -26%

What do the screens show for `O=C(C[C@@H]1C/C=C\C[C@@H](Cc2ccc(F)cc2)C(=O)OCCNC1=O)N[C@H](CO)Cc1ccccc1`?
HepG2 viability: 3%; TDP1 cell noCPT: 18µM*; HT1080 IDH1KD tx: -3%; TGFb SMAD3 inh: 0%; DT40 TDP1 CPT: 21µM*; HT1080-NT tox: -8%

Results for Cc1oc2ccc(O)c(CN3CCN(C)CC3)c2c1C(=O)Nc1ccc(C(C)C)cc1 ?
HepG2 viability: -25%; TDP1 cell noCPT: 21µM*; TGFb SMAD3 inh: -25%; DT40 TDP1 CPT: 16µM*

What do the screens show for `Cc1ccc(Cn2ncc3c(N4CCN(c5ccccc5C)CC4)ncnc32)cc1`?
HepG2 viability: -27%; TDP1 cell noCPT: 16µM*; HT1080 IDH1KD tx: -18%; TGFb SMAD3 inh: inconclusive; DT40 TDP1 CPT: 23µM*; HT1080-NT tox: -16%

Results for Cc1cccc(Nc2nn3c(=O)c4ccccc4nc3s2)c1 ?
HepG2 viability: -19%; TDP1 cell noCPT: -9%; HT1080 IDH1KD tx: -10%; TGFb SMAD3 inh: 1%; DT40 TDP1 CPT: -3%; HT1080-NT tox: -6%

Results for COc1ccc(CN(C)C(=O)COC(=O)c2cc([N+](=O)[O-])ccc2N2CCCC2)c(OC)c1OC ?
HepG2 viability: -13%; TDP1 cell noCPT: 21µM*; HT1080 IDH1KD tx: -26%; TGFb SMAD3 inh: -13%; DT40 TDP1 CPT: inconclusive; HT1080-NT tox: -2%

What do the screens show for `COCCn1cnc2c(c1=O)c1nc3ccccc3nc1n2/N=C/c1ccco1`?
HepG2 viability: -15%; TDP1 cell noCPT: inconclusive; HT1080 IDH1KD tx: 13%; TGFb SMAD3 inh: 0%; DT40 TDP1 CPT: inconclusive; HT1080-NT tox: 15%

What do the screens show for `CC(=O)Nc1ccc(C(=O)N/N=C/c2ccccc2OCc2ccccc2)cc1`?
HepG2 viability: 0%; TDP1 cell noCPT: 21µM*; HT1080 IDH1KD tx: 21µM*; TGFb SMAD3 inh: 39%; DT40 TDP1 CPT: inconclusive; HT1080-NT tox: 16µM*

Results for COc1ccc(Nc2nc3ccccc3n2C)cc1 ?
HepG2 viability: -1%; TDP1 cell noCPT: -2%; HT1080 IDH1KD tx: -24%; TGFb SMAD3 inh: -4%; DT40 TDP1 CPT: 8%; HT1080-NT tox: 5%

How did CCCS(=O)(=O)c1c(S(=O)(=O)CCC)c2cc(CC)ccn2c1C(=O)c1ccc(Cl)cc1 do in these assays?
HepG2 viability: -13%; TDP1 cell noCPT: -26%; TGFb SMAD3 inh: 0%; DT40 TDP1 CPT: 15µM*

Results for Cc1ccc(S(=O)(=O)N2C[C@@H]3c4ccccc4N(S(=O)(=O)c4ccc(C)cc4)[C@@H]3[C@@H](C)C2CC(=O)c2ccccc2)cc1 (stereo partly drawn) ?
HepG2 viability: -8%; TDP1 cell noCPT: -3%; HT1080 IDH1KD tx: 8%; TGFb SMAD3 inh: 3%; DT40 TDP1 CPT: 4%; HT1080-NT tox: 9%

How did COc1ccc(Cc2c(-c3ccc(F)cc3)nc3c4ccccc4ccn23)c(C)c1 do in these assays?
HepG2 viability: -32%; TDP1 cell noCPT: inconclusive; HT1080 IDH1KD tx: inconclusive; TGFb SMAD3 inh: inconclusive; DT40 TDP1 CPT: inconclusive; HT1080-NT tox: -41%
